Data taken from PMC5540273 (PLoS ONE, 2017).
Values joined by “and” are separate entries in the source; they are usually repeats but may differ in a detail not shown here. Identical values can stand only once. Like-named read-outs stand apart in the source and are kept apart here.

What was measured:
PRKCD = settings: concentration: 1 μM, replicates: in singlicate, n = 1
PRKCE = settings: concentration: 1 μM, replicates: in singlicate, n = 1
PRKCH = settings: concentration: 1 μM, replicates: in singlicate, n = 1
PRKCI = settings: concentration: 1 μM, replicates: in singlicate, n = 1
PRKCQ = settings: concentration: 1 μM, replicates: in singlicate; n = 1
PRKD1 = settings: concentration: 1 μM, replicates: in singlicate, n = 1
PRKD2 = settings: concentration: 1 μM, replicates: in singlicate, n = 1
PRKD3 = settings: concentration: 1 μM, replicates: in singlicate, n = 1
PRKG1 = settings: concentration: 1 μM, replicates: in singlicate, n = 1
PRKG2 = settings: concentration: 1 μM, replicates: in singlicate, n = 1
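Note: KINOMEscan kinase panel screen.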

Compound	%Inh (PRKCD) [%]	%Inh (PRKCE) [%]	%Inh (PRKCH) [%]	%Inh (PRKCI) [%]	%Inh (PRKCQ) [%]	%Inh (PRKD1) [%]	%Inh (PRKD2) [%]	%Inh (PRKD3) [%]	%Inh (PRKG1) [%]	%Inh (PRKG2) [%]	%Inh (PRKCD; 1 µM)	%Inh (PRKCE; 1 µM)	%Inh (PRKCH; 1 µM)	%Inh (PRKCI; 1 µM)	%Inh (PRKD1; 1 µM)	%Inh (PRKD2; 1 µM)	%Inh (PRKD3; 1 µM)	%Inh (PRKG1; 1 µM)	%Inh (PRKG2; 1 µM)
Clc1cc(Nc2ncnc3cc[nH]c23)ccc1OCc1ccccn1	13	8	0	9	34	0	3	0	10	22	–	–	–	–	–	–	–	–	–
CCc1nc(-c2cccc(C)c2)c(-c2ccnc(NC(=O)c3ccccc3)c2)s1	20	2	4	2	0	0	0	0	0	0	–	–	–	–	–	–	–	–	–
CC(C)(C)OC(=O)NC1CCCN(c2cc(-c3ccc4c(N)n[nH]c4c3)nc(N)n2)C1 (stereo not drawn) [GSK2286096]	0	12	0	0	0	0	15	0	0	70	–	–	–	–	–	–	–	–	–
OCCOCCn1ccc2ncnc(Nc3ccc(Oc4cccc(Cl)c4)c(Cl)c3)c21	28	2	0	0	0	0	0	0	4	0	–	–	–	–	–	–	–	–	–
CN1c2ccc(-c3ccc(C(=O)NCCO)cc3)cc2-c2[nH]ncc2S1(=O)=O	26	12	8	0	1	0	34	0	61	9	–	–	–	–	–	–	–	–	–
O=C(c1ccc(-c2cc(-c3c[nH]nc3-c3ccccn3)ccn2)cc1)N1CCCC1 [GW792479]	12	0	0	100	0	0	0	0	13	0	–	–	–	–	–	–	–	–	–
Cn1ccc2ncnc(Nc3ccc(Oc4cccc(Cl)c4)c(Cl)c3)c21	30	13	3	0	60	0	30	0	0	0	–	–	–	–	–	–	–	–	–
CSc1nn2c(=O)cc(N3CCOCC3)nc2n1Cc1cccc(Cl)c1Cl [GSK2347225]	5	6	23	27	0	0	8	0	25	0	–	–	–	–	–	–	–	–	–
CNc1nccc(-c2c(-c3ccc(F)cc3)ncn2CCCN2CCOCC2)n1 [SB-222516]	1	5	0	20	0	0	0	0	14	16	–	–	–	–	–	–	–	–	–
COc1ccc(-c2nc3n(c2-c2ccncc2)CCC3)cc1 [SKF-104493]	–	–	–	–	0	–	–	–	–	–	0% and 8%	45% and 8%	6% and 7%	0% and 50%	0% and 3%	2% and 16%	0% and 27%	32% and 7%	1% and 18%
Nc1nc(-c2ccc3c(N)n[nH]c3c2)cc(N2CCCCC2)n1 [GSK2228768]	0	0	0	6	17	0	4	6	0	8	–	–	–	–	–	–	–	–	–
CSc1ccc(NC2=C(c3ccccc3Cl)C(=O)NC2=O)cc1 [SB-342411]	26	0	7	0	0	5	2	28	0	13	–	–	–	–	–	–	–	–	–
FC(F)(F)c1ccc(-c2cc(-c3c[nH]nc3-c3ccccn3)ccn2)cc1 [GW599550]	0	6	21	23	16	23	16	17	4	2	–	–	–	–	–	–	–	–	–
Cl.Cn1ccc(-c2cccc(Nc3ccnc4cc(-c5nccs5)ccc34)c2)n1 [GW525701]	0	10	14	0	0	0	0	14	22	0	–	–	–	–	–	–	–	–	–
CNc1nccc(-c2c(-c3ccc(F)cc3)ncn2C2CCN(C)CC2)n1 [SB-222903]	10	2	0	0	0	0	19	0	14	0	–	–	–	–	–	–	–	–	–
Nc1nc(-c2ccc3c(N)n[nH]c3c2)cc(N2CCC[C@@H](C(=O)Nc3ccccc3)C2)n1.O=C(O)C(F)(F)F.O=C(O)C(F)(F)F [GSK2288359]	0	0	0	12	7	0	1	5	13	29	–	–	–	–	–	–	–	–	–
CC(=O)Nc1n[nH]c2ncc(-c3ccccc3)cc12 [SB-548492]	7	17	10	0	0	0	0	0	30	20	–	–	–	–	–	–	–	–	–

Compound	%Inh (PRKCD) [%]	%Inh (PRKCE) [%]	%Inh (PRKCH) [%]	%Inh (PRKCI) [%]	%Inh (PRKCQ) [%]	%Inh (PRKD1) [%]	%Inh (PRKD2) [%]	%Inh (PRKD3) [%]	%Inh (PRKG1) [%]	%Inh (PRKG2) [%]	%Inh (PRKCD; 1 µM)	%Inh (PRKCE; 1 µM)	%Inh (PRKCH; 1 µM)	%Inh (PRKCI; 1 µM)	%Inh (PRKD1; 1 µM)	%Inh (PRKD2; 1 µM)	%Inh (PRKD3; 1 µM)	%Inh (PRKG1; 1 µM)	%Inh (PRKG2; 1 µM)
C[C@@H]1CCN(C(=O)CO)C[C@@H]1N(C)c1ncnc2[nH]ccc12	22	54	0	0	0	17	6	7	95.3	0	–	–	–	–	–	–	–	–	–
Nc1nccc2scc(-c3ccc4c(c3)CCN4C(=O)Cc3cc(F)ccc3F)c12 [GSK2587663]	0	0	16	1	24	0	18	16	9	2	–	–	–	–	–	–	–	–	–
COC(=O)c1cccc(NC(=O)NCCNc2ccnc(Nc3ccc(F)cc3)n2)c1 [GSK1379883]	0	6	34	24	0	21	35	0	7	0	–	–	–	–	–	–	–	–	–
Fc1ccc(-c2ncn(CCCNCc3ccccc3)c2-c2ccncc2)cc1	0	26	0	0	30	20	0	27	7	0	–	–	–	–	–	–	–	–	–
N#Cc1ccc(Oc2ccc(Nc3ncnc4cc[nH]c34)cc2Cl)cc1	0	0	22	12	19	0	10	0	0	30	–	–	–	–	–	–	–	–	–
CC(C)(C)c1ccc(-n2cnc3c(N)ncnc32)cc1 [SKF-97263]	6	13	29	1	15	0	0	55	11	0	–	–	–	–	–	–	–	–	–
NC(=O)c1sc(-n2cnc3ccccc32)cc1OCc1ccccc1F [GSK1024306]	0	12	17	0	0	0	7	0	12	0	–	–	–	–	–	–	–	–	–
Fc1cccc(COc2ccc(Nc3ncnc4nn5ccccc5c34)cc2Cl)c1 [GW689066]	0	0	0	25	7	0	0	0	0	0	–	–	–	–	–	–	–	–	–
Fc1cccc(COc2ccc(Nc3ncnc4sc(-c5ccc[nH]5)cc34)cc2Cl)c1 [GW707818]	0	14	100	9	0	26	54	0	0	10	–	–	–	–	–	–	–	–	–
Cl.O=S(=O)(c1cccc(F)c1)c1ccc(Nc2ncnc3cc(Br)sc23)cc1Cl [GSK306886]	0	45	0	0	0	7	13	4	0	23	–	–	–	–	–	–	–	–	–
COc1cc2ncnc(Nc3ccc(OCc4ccccc4Br)c(Cl)c3)c2cc1OC.Cl [GI261590]	0	8	0	33	100	4	0	0	0	0	–	–	–	–	–	–	–	–	–
Cl.c1ccc(Cn2ccc3cc(Nc4ncnc5ccccc45)ccc32)cc1 [GW275568]	0	8	0	31	11	0	18	13	0	28	–	–	–	–	–	–	–	–	–
COc1ccc(Nc2nccc(N3CCC(NC(=O)c4cccc(NC(C)=O)c4)C3)n2)cc1 (stereo not drawn) [GSK1379732]	8	16	17	5	25	13	20	11	2	11	–	–	–	–	–	–	–	–	–
COc1ccc(-c2oc3ncnc(N)c3c2-c2ccc(OC)cc2)cc1 [SB-589132]	0	28	4	35	0	30	0	0	0	0	–	–	–	–	–	–	–	–	–
FC(F)(F)c1cc(Nc2nccc(-c3c(-c4ccc(Cl)cc4)nn4ncccc34)n2)ccc1Cl [GW829351]	0	17	0	0	3	0	0	0	23	0	–	–	–	–	–	–	–	–	–
C[C@H]1CC[C@@H](C(=O)Nc2ccccc2)CN1c1cc(-c2ccc3c(N)n[nH]c3c2)nc(N)n1 [GSK2283293]	0	0	24	24	4	0	4	0	0	4	–	–	–	–	–	–	–	–	–
